The values below come from PubChem BioAssay (NCI).

This is part of a sample that, as a whole, favours compounds with a hit. Of some 83,000 tested, about 20% had one in any assay.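 Single-concentration screen, 48 h exposure, 96-well plates. Endpoint: percent growth. Below 10 = active.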 Activity calls are given as the source filed them.

This assay relates to NCI-H460 lung. As to the kind of experiment: NCI-60 one-dose screen, 48 h (100 = growth as untreated, 0 = no growth, -100 = all killed). The note with it: 10 µM unless noted.
For the compound `COC(=O)C[C@](O)(CCCC(C)(C)O)C(=O)O[C@H]1C(OC)=C[C@@]23CCCN2CCc2cc4c(cc2[C@@H]13)OCO4`, the growth is -3.74% (active).

With `N/C(=N\N=C\c1ccc([N+](=O)[O-])cc1)c1c(N)nc(=S)[nH]c1-c1ccc(Cl)cc1Cl`, the growth was 114% (inactive).

On to `CC1(c2cc3cc(Cl)ccc3oc2=O)NC(=O)c2c(/C=C/C(=O)OC3CC4CCC3(C)C4(C)C)cccc2N1` (configuration not stated), for which the growth was 67.2% (inactive).

On to `O=C(N=Nc1c(O)[nH]c2ccc(Cl)cc12)c1ccc2nc(-c3ccccc3)[nH]c2c1`, for which the growth was 26.3% (inactive).

Regarding `O=C(O)c1cccc(-c2ccc(/C=N/NC(=O)c3[nH]c4ccc(Br)cc4c3-c3ccccc3)o2)c1`, the growth was 95.3% (inactive).

In the case of `CC1(C)CC[C@]2(C(=O)Nc3ccccc3)CC[C@]3(C)C(=CCC4[C@@]5(C)C[C@@H](O)[C@H](O)[C@@](C)(CO)C5CC[C@]43C)C2C1` (some centres not stated), the growth is 51.4% (inactive).

On to `O=c1[nH]c2ccccc2cc1CSc1cccc(Nc2nccc(-c3ccc4ccccc4c3)n2)c1`, for which the growth was 98.8% (inactive).

`Clc1cccc(N/N=C/c2c[nH]c3ccc(Br)cc23)n1`: the growth was 12.9% (inactive).

For `CSc1ccc(NC(=O)c2ccc3nnn(/C(C#N)=C/c4ccccn4)c3c2)cc1`, the growth is -47.2% (active).

For `Cc1c(C(=O)NNC(=O)c2ccc(Cl)cc2)nnn1-c1ccc(Cl)cc1`, the growth is 104% (inactive).

In the case of `CNC(=O)c1cc(Oc2ccc3nc(NC(=O)Nc4cccc(OC(F)(F)F)c4)sc3c2)ccn1`, the growth is 29.9% (inactive).

Regarding `CC(C)(C)OC(=O)/C=C/c1cccc2c1C(=O)NC(C)(c1cc3cc(Cl)ccc3oc1=O)N2` (configuration not stated), the growth is 43.9% (inactive).
